# Results as given in publication PMC11006913.
# Experiments:
# Experiment in all cases: PBM; 200 nM protein, PBS
# Details in all cases: dsDNA, one strand shown
# HOXB9 [1] = molecular target: HOXB9 (Homo sapiens, UniProt P17482 171-250, T197M)
# HOXC9 [2] = molecular target: HOXC9 (Homo sapiens, UniProt P31274 178-260, K195R)
# HOXC10 [3] = molecular target: HOXC10 (Homo sapiens, UniProt Q9NYD6 254-340)
# HOXB9 [4] = molecular target: HOXB9 (Homo sapiens, UniProt P17482 171-250)
# HOXC9 [5] = molecular target: HOXC9 (Homo sapiens, UniProt P31274 178-260)
# Sequence of HOXC9 (Homo sapiens, UniProt P31274 178-260) (P31274 178-260): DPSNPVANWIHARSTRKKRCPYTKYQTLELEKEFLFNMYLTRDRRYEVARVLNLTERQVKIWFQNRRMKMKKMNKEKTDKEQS
# HOXD13 [6] = molecular target: HOXD13 (Homo sapiens, UniProt P35453 263-343, T313R)
# Sequence of HOXD13 (Homo sapiens, UniProt P35453 263-343, T313R) (P35453 263-343 T313R): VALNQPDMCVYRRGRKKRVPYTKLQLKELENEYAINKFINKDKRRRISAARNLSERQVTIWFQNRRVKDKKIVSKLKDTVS
# HOXC9 [7] = molecular target: HOXC9 (Homo sapiens, UniProt P31274 178-260, R193K)
# Sequence of HOXC9 (Homo sapiens, UniProt P31274 178-260, R193K) (P31274 178-260 R193K): as the sequence (P31274 178-260) above, with R16K counted along it
# HOXD13 [8] = molecular target: HOXD13 (Homo sapiens, UniProt P35453 263-343)
# Sequence of HOXD13 (Homo sapiens, UniProt P35453 263-343) (P35453 263-343): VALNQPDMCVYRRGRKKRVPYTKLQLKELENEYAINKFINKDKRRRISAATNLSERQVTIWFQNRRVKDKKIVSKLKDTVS
# HOXC10 [9] = molecular target: HOXC10 (Homo sapiens, UniProt Q9NYD6 254-340, K271E)
# Sequence of HOXC10 (Homo sapiens, UniProt Q9NYD6 254-340, K271E) (Q9NYD6 254-340 K271E): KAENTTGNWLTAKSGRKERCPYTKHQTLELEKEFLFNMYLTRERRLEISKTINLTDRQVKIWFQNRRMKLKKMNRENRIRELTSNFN
# HOXD13 [10] = molecular target: HOXD13 (Homo sapiens, UniProt P35453 263-343, T313A)
# Sequence of HOXD13 (Homo sapiens, UniProt P35453 263-343, T313A) (P35453 263-343 T313A): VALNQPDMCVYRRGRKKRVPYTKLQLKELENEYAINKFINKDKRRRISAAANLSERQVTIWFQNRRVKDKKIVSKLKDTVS
# HOXB9 [11] = molecular target: HOXB9 (Homo sapiens, UniProt P17482 171-250, R186Q)
# Sequence of HOXB9 (Homo sapiens, UniProt P17482 171-250, R186Q) (P17482 171-250 R186Q): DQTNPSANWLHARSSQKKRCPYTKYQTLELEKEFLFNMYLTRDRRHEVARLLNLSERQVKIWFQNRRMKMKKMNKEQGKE
# HOXC9 [12] = molecular target: HOXC9 (Homo sapiens, UniProt P31274 178-260, R222W)
# Sequence of HOXC9 (Homo sapiens, UniProt P31274 178-260, R222W) (P31274 178-260 R222W): as the sequence (P31274 178-260) above, with R45W counted along it
# MSX2 [13] = molecular target: MSX2 (Homo sapiens, UniProt P35548 130-214)
# Sequence of MSX2 (Homo sapiens, UniProt P35548 130-214) (P35548 130-214): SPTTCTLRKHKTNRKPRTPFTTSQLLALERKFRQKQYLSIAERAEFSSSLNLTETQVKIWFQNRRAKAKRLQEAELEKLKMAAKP
# MSX2 [14] = molecular target: MSX2 (Homo sapiens, UniProt P35548 130-214, F161Y)
# Sequence of MSX2 (Homo sapiens, UniProt P35548 130-214, F161Y) (P35548 130-214 F161Y): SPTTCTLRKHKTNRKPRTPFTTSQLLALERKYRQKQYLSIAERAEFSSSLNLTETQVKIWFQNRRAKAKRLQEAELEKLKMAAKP
# Sequence of HOXB9 (Homo sapiens, UniProt P17482 171-250, T197M) (P17482 171-250 T197M): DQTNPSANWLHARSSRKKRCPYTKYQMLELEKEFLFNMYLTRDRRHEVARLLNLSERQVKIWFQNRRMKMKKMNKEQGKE
# Sequence of HOXB9 (Homo sapiens, UniProt P17482 171-250) (P17482 171-250): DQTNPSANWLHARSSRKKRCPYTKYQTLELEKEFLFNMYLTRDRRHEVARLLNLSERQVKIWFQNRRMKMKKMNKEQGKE
# Sequence of HOXC10 (Homo sapiens, UniProt Q9NYD6 254-340) (Q9NYD6 254-340): as the sequence (Q9NYD6 254-340 K271E) above, with E18K counted along it
# Sequence of HOXC9 (Homo sapiens, UniProt P31274 178-260, K195R) (P31274 178-260 K195R): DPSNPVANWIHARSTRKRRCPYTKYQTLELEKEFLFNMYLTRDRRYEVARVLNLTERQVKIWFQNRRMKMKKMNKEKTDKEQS
Sequence,binding signal (HOXB9 [1]),binding signal (HOXC9 [2]),binding signal (HOXC10 [3]),binding signal (HOXB9 [4]),binding signal (HOXC9 [5]),binding signal (HOXD13 [6]),binding signal (HOXC9 [7]),binding signal (HOXD13 [8]),binding signal (HOXC10 [9]),binding signal (HOXD13 [10]),binding signal (HOXB9 [11]),binding signal (HOXC9 [12]),binding signal (MSX2 [13]),binding signal (MSX2 [14])
CATAAAAG,"9.76 upbm affinity estimate (log intensity, higher = more binding, comparable within an allelic series)","12.6 upbm affinity estimate (log intensity, higher = more binding, comparable within an allelic series)","12.4 upbm affinity estimate (log intensity, higher = more binding, comparable within an allelic series)","12 upbm affinity estimate (log intensity, higher = more binding, comparable within an allelic series)","12.8 upbm affinity estimate (log intensity, higher = more binding, comparable within an allelic series)","10.7 upbm affinity estimate (log intensity, higher = more binding, comparable within an allelic series)","12.7 upbm affinity estimate (log intensity, higher = more binding, comparable within an allelic series)","11.8 upbm affinity estimate (log intensity, higher = more binding, comparable within an allelic series)","11.8 upbm affinity estimate (log intensity, higher = more binding, comparable within an allelic series)","11.6 upbm affinity estimate (log intensity, higher = more binding, comparable within an allelic series)","11.7 upbm affinity estimate (log intensity, higher = more binding, comparable within an allelic series)","11.2 upbm affinity estimate (log intensity, higher = more binding, comparable within an allelic series)",–,–
ATAAAACA,"9.83 upbm affinity estimate (log intensity, higher = more binding, comparable within an allelic series)","12.4 upbm affinity estimate (log intensity, higher = more binding, comparable within an allelic series)","12.2 upbm affinity estimate (log intensity, higher = more binding, comparable within an allelic series)","11.8 upbm affinity estimate (log intensity, higher = more binding, comparable within an allelic series)","12.5 upbm affinity estimate (log intensity, higher = more binding, comparable within an allelic series)","10.7 upbm affinity estimate (log intensity, higher = more binding, comparable within an allelic series)","12.5 upbm affinity estimate (log intensity, higher = more binding, comparable within an allelic series)","11.9 upbm affinity estimate (log intensity, higher = more binding, comparable within an allelic series)","11.6 upbm affinity estimate (log intensity, higher = more binding, comparable within an allelic series)","11.6 upbm affinity estimate (log intensity, higher = more binding, comparable within an allelic series)","11.5 upbm affinity estimate (log intensity, higher = more binding, comparable within an allelic series)","11.1 upbm affinity estimate (log intensity, higher = more binding, comparable within an allelic series)",–,–
ACAATAAA,"9.83 upbm affinity estimate (log intensity, higher = more binding, comparable within an allelic series)","12.6 upbm affinity estimate (log intensity, higher = more binding, comparable within an allelic series)","12.3 upbm affinity estimate (log intensity, higher = more binding, comparable within an allelic series)","12 upbm affinity estimate (log intensity, higher = more binding, comparable within an allelic series)","12.9 upbm affinity estimate (log intensity, higher = more binding, comparable within an allelic series)","10.9 upbm affinity estimate (log intensity, higher = more binding, comparable within an allelic series)","12.7 upbm affinity estimate (log intensity, higher = more binding, comparable within an allelic series)","12.1 upbm affinity estimate (log intensity, higher = more binding, comparable within an allelic series)","11.7 upbm affinity estimate (log intensity, higher = more binding, comparable within an allelic series)","11.8 upbm affinity estimate (log intensity, higher = more binding, comparable within an allelic series)","11.7 upbm affinity estimate (log intensity, higher = more binding, comparable within an allelic series)","11.1 upbm affinity estimate (log intensity, higher = more binding, comparable within an allelic series)",–,–
ACCATAAA,"9.6 upbm affinity estimate (log intensity, higher = more binding, comparable within an allelic series)","12.5 upbm affinity estimate (log intensity, higher = more binding, comparable within an allelic series)","12.3 upbm affinity estimate (log intensity, higher = more binding, comparable within an allelic series)","11.9 upbm affinity estimate (log intensity, higher = more binding, comparable within an allelic series)","12.8 upbm affinity estimate (log intensity, higher = more binding, comparable within an allelic series)","10.8 upbm affinity estimate (log intensity, higher = more binding, comparable within an allelic series)","12.7 upbm affinity estimate (log intensity, higher = more binding, comparable within an allelic series)","12 upbm affinity estimate (log intensity, higher = more binding, comparable within an allelic series)","11.5 upbm affinity estimate (log intensity, higher = more binding, comparable within an allelic series)","11.7 upbm affinity estimate (log intensity, higher = more binding, comparable within an allelic series)","11.6 upbm affinity estimate (log intensity, higher = more binding, comparable within an allelic series)","10.9 upbm affinity estimate (log intensity, higher = more binding, comparable within an allelic series)",–,–
ACATAAAA,"9.85 upbm affinity estimate (log intensity, higher = more binding, comparable within an allelic series)","12.8 upbm affinity estimate (log intensity, higher = more binding, comparable within an allelic series)","12.5 upbm affinity estimate (log intensity, higher = more binding, comparable within an allelic series)","12.3 upbm affinity estimate (log intensity, higher = more binding, comparable within an allelic series)","13 upbm affinity estimate (log intensity, higher = more binding, comparable within an allelic series)",–,"12.9 upbm affinity estimate (log intensity, higher = more binding, comparable within an allelic series)",–,"12 upbm affinity estimate (log intensity, higher = more binding, comparable within an allelic series)",–,"12 upbm affinity estimate (log intensity, higher = more binding, comparable within an allelic series)","11.3 upbm affinity estimate (log intensity, higher = more binding, comparable within an allelic series)","11.3 upbm affinity estimate (log intensity, higher = more binding, comparable within an allelic series)","11.1 upbm affinity estimate (log intensity, higher = more binding, comparable within an allelic series)"
ATTTTATG,"9.94 upbm affinity estimate (log intensity, higher = more binding, comparable within an allelic series)","13 upbm affinity estimate (log intensity, higher = more binding, comparable within an allelic series)","12.7 upbm affinity estimate (log intensity, higher = more binding, comparable within an allelic series)","12.5 upbm affinity estimate (log intensity, higher = more binding, comparable within an allelic series)","13.1 upbm affinity estimate (log intensity, higher = more binding, comparable within an allelic series)","10.8 upbm affinity estimate (log intensity, higher = more binding, comparable within an allelic series)","13 upbm affinity estimate (log intensity, higher = more binding, comparable within an allelic series)","11.8 upbm affinity estimate (log intensity, higher = more binding, comparable within an allelic series)","12.1 upbm affinity estimate (log intensity, higher = more binding, comparable within an allelic series)","11.5 upbm affinity estimate (log intensity, higher = more binding, comparable within an allelic series)","12.1 upbm affinity estimate (log intensity, higher = more binding, comparable within an allelic series)","11.4 upbm affinity estimate (log intensity, higher = more binding, comparable within an allelic series)",–,–
